Data as given in ChEMBL document CHEMBL2218924, “A broad activity screen in support of a chemogenomic map for kinase signalling research and drug discovery” (Biochem J, 2013).

Legend:
[1] = target: T1, Dual specificity mitogen-activated protein kinase kinase 6 (Homo sapiens) (UniProt P52564); conditions: at 1 µM
T1 sequence (whole entry): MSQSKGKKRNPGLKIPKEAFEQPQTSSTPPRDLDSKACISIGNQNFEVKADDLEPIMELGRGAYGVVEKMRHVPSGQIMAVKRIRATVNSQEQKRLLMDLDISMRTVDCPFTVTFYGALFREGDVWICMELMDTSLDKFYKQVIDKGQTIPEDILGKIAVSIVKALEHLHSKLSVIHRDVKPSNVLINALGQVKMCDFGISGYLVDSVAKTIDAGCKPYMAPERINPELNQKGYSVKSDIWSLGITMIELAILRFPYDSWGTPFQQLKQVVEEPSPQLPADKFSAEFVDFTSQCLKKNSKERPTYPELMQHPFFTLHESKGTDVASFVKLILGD

[2] = target: T1, Dual specificity mitogen-activated protein kinase kinase 6 (Homo sapiens); conditions: at 10 µM
[3] = target: T2, Dual specificity mitogen-activated protein kinase kinase 7 (Homo sapiens) (UniProt O14733); conditions: at 1 µM
T2 sequence (whole entry): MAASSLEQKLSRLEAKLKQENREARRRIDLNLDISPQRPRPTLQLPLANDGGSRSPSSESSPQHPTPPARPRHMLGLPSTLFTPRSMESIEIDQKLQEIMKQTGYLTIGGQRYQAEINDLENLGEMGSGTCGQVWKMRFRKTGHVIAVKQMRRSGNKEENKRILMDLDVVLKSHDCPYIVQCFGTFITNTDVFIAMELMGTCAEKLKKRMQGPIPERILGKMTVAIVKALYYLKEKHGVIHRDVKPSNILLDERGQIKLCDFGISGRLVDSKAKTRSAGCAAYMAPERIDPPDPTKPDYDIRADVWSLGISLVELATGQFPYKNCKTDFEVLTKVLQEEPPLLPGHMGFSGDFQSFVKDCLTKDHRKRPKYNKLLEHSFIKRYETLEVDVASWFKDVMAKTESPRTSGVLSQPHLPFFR

[4] = target: T2, Dual specificity mitogen-activated protein kinase kinase 7 (Homo sapiens); conditions: at 10 µM
[5] = target: Myosin light chain kinase, smooth muscle (Homo sapiens) (UniProt Q15746); conditions: at 1 µM
[6] = target: Myosin light chain kinase, smooth muscle (Homo sapiens) (UniProt Q15746); conditions: at 10 µM
[7] = target: Mitogen-activated protein kinase kinase kinase 9 (Homo sapiens) (UniProt P80192); conditions: at 1 µM
Chain of Mitogen-activated protein kinase kinase kinase 9 (Homo sapiens) (P80192 whole entry, looked up): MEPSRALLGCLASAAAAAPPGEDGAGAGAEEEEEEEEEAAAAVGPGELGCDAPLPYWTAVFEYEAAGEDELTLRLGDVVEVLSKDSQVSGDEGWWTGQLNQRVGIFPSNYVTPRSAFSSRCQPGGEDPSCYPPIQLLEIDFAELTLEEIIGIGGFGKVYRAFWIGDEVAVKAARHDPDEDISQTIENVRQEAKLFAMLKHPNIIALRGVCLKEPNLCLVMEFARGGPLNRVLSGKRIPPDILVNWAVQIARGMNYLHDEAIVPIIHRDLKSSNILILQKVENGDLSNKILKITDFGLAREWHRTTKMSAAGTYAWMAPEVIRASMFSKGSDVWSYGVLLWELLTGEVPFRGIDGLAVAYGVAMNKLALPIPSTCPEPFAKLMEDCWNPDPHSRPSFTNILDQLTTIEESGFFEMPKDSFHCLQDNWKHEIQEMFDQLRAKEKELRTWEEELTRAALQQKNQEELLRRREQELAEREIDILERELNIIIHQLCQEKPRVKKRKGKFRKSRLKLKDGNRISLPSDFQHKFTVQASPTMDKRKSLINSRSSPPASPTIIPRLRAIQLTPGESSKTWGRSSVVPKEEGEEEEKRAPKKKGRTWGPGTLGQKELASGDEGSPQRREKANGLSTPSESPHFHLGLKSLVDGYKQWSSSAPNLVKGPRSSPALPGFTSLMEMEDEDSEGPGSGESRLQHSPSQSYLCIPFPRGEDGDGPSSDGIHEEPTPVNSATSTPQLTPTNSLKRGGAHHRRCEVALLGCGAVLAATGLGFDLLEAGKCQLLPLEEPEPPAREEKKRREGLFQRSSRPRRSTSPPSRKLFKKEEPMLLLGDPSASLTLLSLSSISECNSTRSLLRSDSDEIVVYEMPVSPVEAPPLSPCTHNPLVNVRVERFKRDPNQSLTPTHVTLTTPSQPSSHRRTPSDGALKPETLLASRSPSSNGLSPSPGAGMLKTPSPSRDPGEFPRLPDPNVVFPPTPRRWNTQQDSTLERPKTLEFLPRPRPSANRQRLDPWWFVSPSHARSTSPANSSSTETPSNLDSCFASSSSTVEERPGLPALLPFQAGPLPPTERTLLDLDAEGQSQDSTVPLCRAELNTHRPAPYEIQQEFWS

[8] = target: Mitogen-activated protein kinase kinase kinase 9 (Homo sapiens) (UniProt P80192); conditions: at 10 µM
[9] = target: T3, Serine/threonine-protein kinase 4 (Homo sapiens) (UniProt Q13043); conditions: at 1 µM
T3 sequence (whole entry): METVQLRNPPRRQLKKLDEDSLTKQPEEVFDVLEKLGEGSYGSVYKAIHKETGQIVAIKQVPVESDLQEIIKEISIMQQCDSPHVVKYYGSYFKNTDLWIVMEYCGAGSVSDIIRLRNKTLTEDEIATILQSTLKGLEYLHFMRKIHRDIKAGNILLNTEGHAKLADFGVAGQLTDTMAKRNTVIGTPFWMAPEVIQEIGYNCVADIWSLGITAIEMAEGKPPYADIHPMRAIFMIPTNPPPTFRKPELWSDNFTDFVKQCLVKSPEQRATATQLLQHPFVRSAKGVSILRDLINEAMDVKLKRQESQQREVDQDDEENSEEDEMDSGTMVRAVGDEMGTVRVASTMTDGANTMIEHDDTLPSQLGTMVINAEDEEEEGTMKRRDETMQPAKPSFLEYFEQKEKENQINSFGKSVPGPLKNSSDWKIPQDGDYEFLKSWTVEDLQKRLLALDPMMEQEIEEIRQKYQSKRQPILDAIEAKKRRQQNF

[10] = target: T3, Serine/threonine-protein kinase 4 (Homo sapiens); conditions: at 10 µM
[11] = target: Serine/threonine-protein kinase MRCK alpha (Homo sapiens) (UniProt Q5VT25); conditions: at 10 µM
Chain of Serine/threonine-protein kinase MRCK alpha (Homo sapiens) (Q5VT25 whole entry): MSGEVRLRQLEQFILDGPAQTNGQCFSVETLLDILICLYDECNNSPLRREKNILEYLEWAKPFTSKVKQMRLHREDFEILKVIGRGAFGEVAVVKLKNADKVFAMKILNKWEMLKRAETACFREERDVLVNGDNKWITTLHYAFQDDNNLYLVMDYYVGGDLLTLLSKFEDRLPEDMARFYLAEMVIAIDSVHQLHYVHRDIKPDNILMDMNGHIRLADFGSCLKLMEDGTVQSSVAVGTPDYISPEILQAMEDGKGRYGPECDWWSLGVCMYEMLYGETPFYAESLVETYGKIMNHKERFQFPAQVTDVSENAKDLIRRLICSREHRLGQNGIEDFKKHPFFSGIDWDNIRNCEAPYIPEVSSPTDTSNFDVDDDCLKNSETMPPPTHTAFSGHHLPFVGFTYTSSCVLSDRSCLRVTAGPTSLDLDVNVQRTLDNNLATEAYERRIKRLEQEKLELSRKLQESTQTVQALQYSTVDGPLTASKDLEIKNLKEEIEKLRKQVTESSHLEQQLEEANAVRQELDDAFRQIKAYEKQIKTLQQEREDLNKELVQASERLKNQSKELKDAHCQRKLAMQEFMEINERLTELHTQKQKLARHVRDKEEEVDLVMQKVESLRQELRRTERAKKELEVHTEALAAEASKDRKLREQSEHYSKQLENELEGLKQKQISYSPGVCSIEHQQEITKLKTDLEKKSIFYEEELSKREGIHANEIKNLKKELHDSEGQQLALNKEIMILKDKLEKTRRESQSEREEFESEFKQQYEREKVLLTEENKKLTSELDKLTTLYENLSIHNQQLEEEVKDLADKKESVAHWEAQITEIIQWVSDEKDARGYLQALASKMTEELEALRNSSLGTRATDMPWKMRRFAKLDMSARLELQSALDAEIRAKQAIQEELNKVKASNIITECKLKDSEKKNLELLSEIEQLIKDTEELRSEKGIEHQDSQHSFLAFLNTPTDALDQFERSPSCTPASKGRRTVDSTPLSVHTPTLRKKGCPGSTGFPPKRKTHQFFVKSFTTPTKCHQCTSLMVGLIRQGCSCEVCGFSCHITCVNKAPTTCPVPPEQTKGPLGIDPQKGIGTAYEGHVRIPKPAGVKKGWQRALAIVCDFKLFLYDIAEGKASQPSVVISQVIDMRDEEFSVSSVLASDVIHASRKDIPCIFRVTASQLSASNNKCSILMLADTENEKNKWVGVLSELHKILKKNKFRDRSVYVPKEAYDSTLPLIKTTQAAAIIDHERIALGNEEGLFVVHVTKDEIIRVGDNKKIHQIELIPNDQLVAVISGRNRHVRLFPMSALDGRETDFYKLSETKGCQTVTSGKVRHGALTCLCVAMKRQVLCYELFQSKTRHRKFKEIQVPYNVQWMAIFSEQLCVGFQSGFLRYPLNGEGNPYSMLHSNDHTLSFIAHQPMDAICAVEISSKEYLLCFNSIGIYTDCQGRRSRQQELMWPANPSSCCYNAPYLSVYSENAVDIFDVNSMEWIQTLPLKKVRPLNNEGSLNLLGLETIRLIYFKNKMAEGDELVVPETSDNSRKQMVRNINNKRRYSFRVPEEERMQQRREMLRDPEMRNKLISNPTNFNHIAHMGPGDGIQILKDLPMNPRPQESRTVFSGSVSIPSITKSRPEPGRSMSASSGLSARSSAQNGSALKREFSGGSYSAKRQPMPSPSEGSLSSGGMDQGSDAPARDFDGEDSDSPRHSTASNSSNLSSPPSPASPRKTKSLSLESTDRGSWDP

[12] = target: Serine/threonine-protein kinase MRCK beta (Homo sapiens) (UniProt Q9Y5S2); conditions: at 1 µM
[13] = target: Serine/threonine-protein kinase MRCK beta (Homo sapiens) (UniProt Q9Y5S2); conditions: at 10 µM
[14] = target: Ribosomal protein S6 kinase alpha-5 (Homo sapiens) (UniProt O75582); conditions: at 1 µM
Chain of Ribosomal protein S6 kinase alpha-5 (Homo sapiens) (O75582 whole entry, looked up): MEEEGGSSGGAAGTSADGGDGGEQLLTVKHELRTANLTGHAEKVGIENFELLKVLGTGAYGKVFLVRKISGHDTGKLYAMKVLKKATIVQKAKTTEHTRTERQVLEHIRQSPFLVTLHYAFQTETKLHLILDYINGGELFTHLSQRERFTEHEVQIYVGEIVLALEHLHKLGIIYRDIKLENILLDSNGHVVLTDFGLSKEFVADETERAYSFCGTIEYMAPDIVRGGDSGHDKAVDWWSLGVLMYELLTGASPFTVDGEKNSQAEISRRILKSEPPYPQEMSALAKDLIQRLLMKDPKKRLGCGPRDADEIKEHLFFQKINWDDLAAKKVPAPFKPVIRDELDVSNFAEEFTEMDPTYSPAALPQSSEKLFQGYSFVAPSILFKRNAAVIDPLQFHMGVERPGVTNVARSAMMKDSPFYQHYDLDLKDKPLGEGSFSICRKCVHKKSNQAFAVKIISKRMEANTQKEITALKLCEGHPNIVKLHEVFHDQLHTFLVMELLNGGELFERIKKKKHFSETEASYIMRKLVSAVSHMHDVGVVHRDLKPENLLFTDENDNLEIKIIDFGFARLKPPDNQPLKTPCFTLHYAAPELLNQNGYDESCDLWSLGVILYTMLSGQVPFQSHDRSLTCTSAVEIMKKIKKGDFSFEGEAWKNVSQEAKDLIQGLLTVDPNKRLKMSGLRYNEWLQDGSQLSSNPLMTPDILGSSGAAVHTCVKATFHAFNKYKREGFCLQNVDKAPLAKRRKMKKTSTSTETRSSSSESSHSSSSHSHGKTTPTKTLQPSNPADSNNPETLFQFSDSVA

[15] = target: Ribosomal protein S6 kinase alpha-5 (Homo sapiens) (UniProt O75582); conditions: at 10 µM
[16] = target: Ribosomal protein S6 kinase alpha-4 (Homo sapiens) (UniProt O75676); conditions: at 1 µM
Chain of Ribosomal protein S6 kinase alpha-4 (Homo sapiens) (O75676 whole entry, looked up): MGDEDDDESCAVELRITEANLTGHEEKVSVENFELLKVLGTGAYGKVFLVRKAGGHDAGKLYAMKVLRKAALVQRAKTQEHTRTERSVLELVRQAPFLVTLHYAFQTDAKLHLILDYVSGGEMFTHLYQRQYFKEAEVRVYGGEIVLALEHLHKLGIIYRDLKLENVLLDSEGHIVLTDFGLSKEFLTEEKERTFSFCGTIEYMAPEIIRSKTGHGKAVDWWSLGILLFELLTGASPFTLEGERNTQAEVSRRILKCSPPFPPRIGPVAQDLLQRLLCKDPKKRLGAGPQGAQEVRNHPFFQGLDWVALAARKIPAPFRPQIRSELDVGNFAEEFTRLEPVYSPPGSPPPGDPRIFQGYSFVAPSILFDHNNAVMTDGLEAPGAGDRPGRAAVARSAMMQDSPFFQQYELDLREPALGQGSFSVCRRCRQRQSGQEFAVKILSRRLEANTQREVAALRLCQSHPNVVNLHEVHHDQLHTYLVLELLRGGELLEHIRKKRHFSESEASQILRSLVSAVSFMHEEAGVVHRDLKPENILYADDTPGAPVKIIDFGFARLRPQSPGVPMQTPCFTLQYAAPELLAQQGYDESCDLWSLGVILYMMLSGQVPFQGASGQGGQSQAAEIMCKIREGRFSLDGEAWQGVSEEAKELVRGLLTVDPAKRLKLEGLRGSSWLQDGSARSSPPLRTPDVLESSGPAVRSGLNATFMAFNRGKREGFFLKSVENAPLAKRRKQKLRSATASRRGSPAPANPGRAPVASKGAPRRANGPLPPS

[17] = target: Ribosomal protein S6 kinase alpha-4 (Homo sapiens) (UniProt O75676); conditions: at 10 µM
[18] = target: Serine/threonine-protein kinase MRCK alpha (Homo sapiens) (UniProt Q5VT25); conditions: at 1 µM
[19] = target: SRSF protein kinase 3 (Homo sapiens) (UniProt Q9UPE1); conditions: at 1 µM
Chain of SRSF protein kinase 3 (Homo sapiens) (Q9UPE1 whole entry): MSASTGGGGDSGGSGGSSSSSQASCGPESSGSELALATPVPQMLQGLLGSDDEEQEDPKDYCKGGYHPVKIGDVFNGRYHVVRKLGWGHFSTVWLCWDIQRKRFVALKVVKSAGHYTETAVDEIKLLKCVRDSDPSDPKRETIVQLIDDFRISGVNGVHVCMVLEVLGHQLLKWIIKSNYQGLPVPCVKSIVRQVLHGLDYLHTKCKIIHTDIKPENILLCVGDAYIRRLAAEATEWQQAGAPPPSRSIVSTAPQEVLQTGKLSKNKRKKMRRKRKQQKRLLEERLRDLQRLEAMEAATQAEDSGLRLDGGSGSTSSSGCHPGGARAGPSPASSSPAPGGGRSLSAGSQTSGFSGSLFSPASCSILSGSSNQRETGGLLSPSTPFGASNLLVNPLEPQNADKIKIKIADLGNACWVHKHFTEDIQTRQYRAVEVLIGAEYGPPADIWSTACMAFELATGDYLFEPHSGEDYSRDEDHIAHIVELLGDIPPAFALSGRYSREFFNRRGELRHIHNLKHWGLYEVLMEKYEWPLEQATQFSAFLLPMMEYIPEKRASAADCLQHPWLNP

[20] = target: SRSF protein kinase 3 (Homo sapiens) (UniProt Q9UPE1); conditions: at 10 µM

Structure (SMILES) | residual activity [1] | residual activity [2] | residual activity [3] | residual activity [4] | residual activity [5] | residual activity [6] | residual activity [7] | residual activity [8] | residual activity [9] | residual activity [10] | residual activity [11] | residual activity [12] | residual activity [13] | residual activity [14] | residual activity [15] | residual activity [16] | residual activity [17] | residual activity [18] | residual activity [19] | residual activity [20]
O=C1NC(=O)C(c2cn(CCCO)c3ncccc23)=C1c1cnccn1 | 85% | 77% | 100% | 99% | 84% | 78% | 75% | 55% | 77% | 60% |  |  |  |  |  |  |  |  |  | 
Cn1c2ccccc2c2c3c(c4c5ccccc5n(CCC#N)c4c21)CNC3=O | 0% | 1% | 52% | 34% | 16% | 11% | 2% | 2% | 1% | 2% | 79% | 74% | 64% | 3% | 2% | 2% | 5% |  |  | 
O=c1cc(N2CCNCC2)oc2c(-c3ccccc3)cccc12 | 92% | 89% | 100% | 79% | 93% | 95% | 88% | 104% | 98% | 99% |  | 93% | 76% |  | 94% | 93% | 103% | 86% | 103% | 89%
O=C(c1ccccc1)c1ccc(N2CCOCC2)cc1O | 85% | 79% | 98% | 85% | 88% | 87% |  |  | 111% | 116% | 100% | 91% | 82% |  | 86% | 88% | 100% | 100% | 113% | 
CCN(CC)CCNC(=O)c1c(C)[nH]c(/C=C2\C(=O)Nc3ccc(Cl)cc32)c1C | 66% | 46% |  | 81% | 9% | 3% | 24% | 4% | 12% | 5% |  |  |  | 80% | 31% | 42% | 15% |  | 98% | 61%
O=C1Cc2c([nH]c3ccc(Br)cc23)-c2ccccc2N1 | 100% | 77% | 95% | 62% | 89% | 58% | 22% | 4% | 44% | 35% |  | 72% | 52% |  |  | 82% | 63% |  | 98% | 87%
O=C(CCCc1ccc(-c2ccccc2F)cc1)Nc1ccc(O)cc1 | 98% | 75% | 89% | 85% | 102% | 82% | 91% | 89% | 80% | 107% | 136% | 108% | 105% | 110% | 104% | 110% | 100% | 107% | 105% | 94%
O=c1c(-c2ccc(F)cc2)c(-c2ccncc2)[nH]n1-c1ccc(Cl)cc1 | 74% | 0% | 77% | 22% |  |  |  |  |  |  |  |  |  |  |  |  |  | 119% |  | 
O=C1Cc2c([nH]c3ccc([N+](=O)[O-])cc23)-c2ccccc2N1 | 79% | 77% | 73% |  |  |  | 7% | 5% | 33% | 30% | 79% | 48% | 57% | 108% | 107% |  |  | 60% | 100% | 100%
O=C(NC(NC(=S)Nc1ccc(F)c([N+](=O)[O-])c1)C(Cl)(Cl)Cl)C(c1ccccc1)c1ccccc1 (stereo unspecified) | 135% | 80% |  | 96% | 103% | 79% | 102% | 103% | 92% |  |  | 97% | 87% |  |  | 95% | 94% |  | 98% | 
NC(=O)Nc1sc(-c2ccc(F)cc2)cc1C(N)=O | 97% | 41% | 96% | 44% | 92% | 31% | 9% | 1% | 28% | 10% |  | 80% | 50% |  |  | 85% | 46% |  | 96% | 67%
NCCNc1ncc(C(N)=O)c(Nc2cccc(C(F)(F)F)c2)n1 | 18% | 6% | 73% | 38% | 67% | 55% | 30% | 4% |  |  | 105% |  |  | 112% | 77% | 81% | 81% | 104% | 108% | 75%
N#C/C(=C1/Nc2ccccc2S1)c1ccnc(NCCc2cccnc2)n1 | 84% | 39% | 67% | 42% | 96% | 73% | 48% | 9% | 81% | 84% |  |  |  | 112% | 68% |  |  |  |  | 
Nc1ncnc2c1cnn2-c1ccccc1 | 79% | 91% | 97% | 94% | 86% | 84% | 83% | 57% | 97% |  |  | 95% | 83% |  |  |  | 86% |  |  | 23%
Fc1ccc(-c2nc3n(c2-c2ccncc2)CCS3)cc1 | 61% | 9% | 82% | 83% |  |  |  |  |  |  |  | 99% | 98% |  |  | 95% | 85% |  |  | 
NC(=O)c1ccc(-c2nc(-c3ccc4c(c3)OCCO4)c(-c3ccccn3)[nH]2)cc1 | 97% | 58% | 91% | 95% |  |  | 94% | 79% | 90% | 118% |  | 95% | 92% | 120% | 124% |  |  |  |  | 
CSc1nc(-c2ccc(F)cc2)c(-c2ccnc(NC(C)c3ccccc3)c2)[nH]1 (stereo unspecified) | 70% | -2% | 99% | 48% |  | 68% | 99% | 85% |  |  |  |  | 89% |  |  | 100% | 84% |  |  | 86%
O=C1Nc2ccc(Cl)cc2/C1=C/c1cc(Cl)c(O)c(Cl)c1 | 82% | 38% | 95% | 61% | 39% | 37% | 56% | 18% | 41% | 12% | 96% | 80% | 67% |  |  | 84% | 51% | 99% | 100% | 71%
Nc1ncnc2c1c(-c1ccc(Oc3ccccc3)cc1)cn2C1CCCC1 | 85% | 89% | 95% | 79% | 63% | 45% |  |  | 76% | 48% | 118% | 90% | 69% | 126% | 67% | 83% | 59% | 107% | 106% | 96%
N#Cc1c(NC(=O)c2cccc3ccccc23)sc2c1CCCC2 | 93% | 85% | 88% | 82% |  | 83% | 96% | 95% |  |  |  | 100% |  |  |  |  | 99% |  |  | 
N#C/C(=C\c1ccc(O)c(O)c1)C(=O)NCc1ccccc1 | 89% | 101% | 83% | 68% | 101% | 100% |  |  |  |  | 87% | 87% | 82% |  | 57% | 86% | 74% |  |  | 88%
O=C(O)/C=C/c1cc(Br)c(Br)c(Br)c1Br | 99% | 84% |  | 71% | 94% | 22% | 93% | 72% | 97% | 97% |  | 106% | 90% |  | 102% | 102% | 64% |  | 124% | 100%
O=C(Nc1nc2ccccc2n1CCN1CCOCC1)c1cccc([N+](=O)[O-])c1 | 73% | 137% | 75% | 87% | 78% | 83% | 77% | 75% | 88% | 77% |  | 88% | 83% | 124% |  |  |  |  |  | 
c1ccc(-c2cnc(Nc3ccc(OCCN4CCCC4)cc3)s2)cc1 | 77% | 72% |  |  | 76% | 58% | 74% | 22% |  |  | 106% | 106% | 109% | 128% | 106% |  |  | 107% | 108% | 78%
CC(C)[C@H](CO)Nc1nc(Nc2cc(N)cc(Cl)c2)c2ncn(C(C)C)c2n1 | 93% | 78% | 95% |  | 82% | 29% |  |  | 82% | 47% |  | 100% | 90% | 118% | 76% |  | 51% | 122% | 40% | 12%
COc1ccc(COc2ccc(Cc3cnc(N)nc3N)cc2OC)cc1 | 78% | 80% | 113% | 80% |  |  |  |  |  | 77% |  |  |  | 131% | 109% |  |  |  | 111% | 82%
O=C1NC(=O)c2c1c1c3ccccc3[nH]c1n1cncc21 | 69% | 21% | 42% | 27% | 11% | 8% | 33% | 12% | 40% | 21% | 90% | 82% | 79% | 63% | 48% | 53% | 29% | 99% | 82% | 63%
CC(C)(C)c1nc2c3ccc(F)cc3c3c(=O)[nH]ccc3c2[nH]1 | 39% | 41% | 69% | 35% | 2% | 4% | 9% | 21% | 8% | 10% |  |  |  |  |  | 36% | 44% |  | 79% | 
